Data on 32 compounds can be found in PubChem BioAssay AID493200 (National Center for Advancing Translational Sciences (NCATS), 2011).

Results filed as inconclusive are left out. Entries that show only a call come without a potency. The source made the active and inactive calls. Calls come from the whole dose curve; as a rule, active = well fitted activation curve with a large enough effect; inconclusive = small, poorly fitted or top-dose-only effect; inactive = no such curve, though single readings can be large or run the other way.
Potency is the fitted concentration of half-maximal effect.

The nature of this assay: qHTS Assay for Rab9 Promoter Activators: Initial hit validation from the primary screen. The conditions noted are these: Huh7 Rab9 promoter luciferase reporter, 24 h; series mostly up to 46.1 µM. Put shortly: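 Luciferase signal, read 10 min after Amplite reagent, reports Rab9 promoter activation. Compounds in DMSO were applied for 24 h at 37C to Rab9-luciferase Huh7 cells, pre-incubated 2 h in reduced-serum medium with 10% FBS.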
As for `CC1(C)CC(=O)c2c(O)c(-c3ccccc3)c(=O)n(-c3ccccc3)c2C1`, the Potency result was “inactive”.
As to `NNC(=O)c1cccc(S(=O)(=O)Nc2cc(Cl)ccc2Cl)c1`, the Potency result was “inactive”.
As to `Cc1ccc(C(=O)NCc2ccc3c(c2)OCO3)cc1C`, the Potency was 25 µM (active).
Take `CC(=O)c1cccc(NC(=O)N2CCOCC2)c1`: the Potency entry is “inactive”.
To `COc1cccc(CNC(=O)CN(c2cc(C)cc(C)c2)S(=O)(=O)c2c(C)noc2C)c1` belongs “inactive”; to `CCOc1ccc(S(=O)(=O)NCc2ccccc2)cc1C(N)=O`, “inactive”.
In the case of `COc1ccc([N+](=O)[O-])cc1COc1ccc2c(-c3ccccc3)cc(=O)oc2c1`, the Potency entry was “inactive”.
To `Nc1nc(SCCO)[nH]c(=O)c1NC(=O)c1ccco1` belongs “inactive”.
To `COc1ccc(S(=O)(=O)NC(C(=O)NCCc2ccccn2)C(C)C)cc1` (configuration not stated) belongs “inactive”; to `CC1=C(C(=O)OC2CCCC(C)C2)C(c2ccccc2)NC(=O)N1` (configuration not stated), “inactive”; to `CCN(CC)S(=O)(=O)c1ccc(NCc2ccccn2)nc1`, “inactive”.
To `C=CCn1c(C)nnc1SCC(=O)Nc1nccs1` belongs “inactive”.
In the case of `Nc1ccccc1C(=O)N/N=C1/C2CN3CCN(C2)CC1(Cc1ccccc1)C3`, the Potency entry was “inactive”.
To `Cc1c(C(O)CN2CCN(Cc3ccc4c(c3)OCO4)CC2)c2ccccc2n1C` (configuration not stated) belongs “inactive”; to `O=C(NCC1CCCO1)C(c1ccc(F)cc1)N(Cc1ccc2c(c1)OCO2)C(=O)c1ccc(CN2CCOCC2)o1` (configuration not stated), “inactive”; to `O=C(CSc1nnc(-c2ccccc2)o1)Nc1ccccc1F`, 0.112 µM (active).
With `COc1ccc(C2(CNC(=O)/C=C/c3ccco3)CCCC2)cc1OC` the entry was “inactive”.
`CC1CN(C(=O)c2ccncc2)CC(C)O1` (configuration not stated): the Potency result was “inactive”.
Take `CC(=O)Nc1ccc(NC(=O)COc2ncnc3ccccc23)cc1`: the Potency entry was “inactive”.
Consider `COC(=O)CSc1nc2cc3c(cc2cc1C#N)OCO3`, for which the Potency is 0.353 µM (active).
To `CCCCn1c(Nc2ccc(OC)cc2)nc2ccccc21` belongs “inactive”.
To `O=C(CCNC(=O)c1ccc(Br)o1)NCc1ccc(Cl)cc1` belongs “inactive”; to `CCOC(=O)c1ccc(-c2nnc(-c3ccc(Cl)cc3Cl)o2)cc1`, 0.705 µM (active).
Regarding `O=C(c1cc2cc([N+](=O)[O-])ccc2oc1=O)n1cccn1`, the Potency entry is “inactive”.
With `Cc1noc(/C=C/N(C)C)c1S(=O)(=O)N1CCCC(C(=O)N2CCCCC2)C1` (configuration not stated), the Potency entry is “inactive”.
For the compound `COc1ccc2oc(=O)c(C(=O)NC(C)c3ccccc3)cc2c1` (configuration not stated), the Potency entry is “inactive”.
On to `CC(C)CC(=O)N1CCN(c2ccc(NC(=O)c3ccco3)cc2)CC1`, for which the Potency result was “inactive”.
Regarding `Cc1ccc(CNC(=O)Nc2ccc(C)cc2)cc1`, the Potency is 19.9 µM (active).
Consider `O=C(COC(=O)c1ccc(-c2nnc(-c3ccccc3)o2)cc1)c1ccccc1`, for which the Potency was 0.396 µM (active).
For the compound `COc1ccc(C)cc1N(C(=O)CNC(=O)c1ccco1)C(C(=O)NC1CCCC1)c1cccnc1` (configuration not stated), the Potency entry is “inactive”.
`O=C(CN1C(=O)COc2ccc(Cl)cc21)NCC1CCCO1` (configuration not stated): the Potency entry was “inactive”.
Turning to `COc1ccc(-c2nnc(SCC(=O)/C(C#N)=C(\C)N)o2)cc1`, the Potency was 0.315 µM (active).
